KDM5B inh = blocks human KDM5B histone demethylase activity; 220,000 compounds, 2.6% hits; AID 1347165; Q9UGL1; Potency, µM (series often up to 57.7 µM), most hits filed as inhibitors; KDM5B demethylase, FDH-coupled NADH fluorescence (FDH is formaldehyde dehydrogenase); active = well fitted inhibition curve with a large enough effect; also: 0% is about no effect; nearly all actives have a fitted effect of over 70% in size
Target sequence (Q9UGL1 whole entry, looked up): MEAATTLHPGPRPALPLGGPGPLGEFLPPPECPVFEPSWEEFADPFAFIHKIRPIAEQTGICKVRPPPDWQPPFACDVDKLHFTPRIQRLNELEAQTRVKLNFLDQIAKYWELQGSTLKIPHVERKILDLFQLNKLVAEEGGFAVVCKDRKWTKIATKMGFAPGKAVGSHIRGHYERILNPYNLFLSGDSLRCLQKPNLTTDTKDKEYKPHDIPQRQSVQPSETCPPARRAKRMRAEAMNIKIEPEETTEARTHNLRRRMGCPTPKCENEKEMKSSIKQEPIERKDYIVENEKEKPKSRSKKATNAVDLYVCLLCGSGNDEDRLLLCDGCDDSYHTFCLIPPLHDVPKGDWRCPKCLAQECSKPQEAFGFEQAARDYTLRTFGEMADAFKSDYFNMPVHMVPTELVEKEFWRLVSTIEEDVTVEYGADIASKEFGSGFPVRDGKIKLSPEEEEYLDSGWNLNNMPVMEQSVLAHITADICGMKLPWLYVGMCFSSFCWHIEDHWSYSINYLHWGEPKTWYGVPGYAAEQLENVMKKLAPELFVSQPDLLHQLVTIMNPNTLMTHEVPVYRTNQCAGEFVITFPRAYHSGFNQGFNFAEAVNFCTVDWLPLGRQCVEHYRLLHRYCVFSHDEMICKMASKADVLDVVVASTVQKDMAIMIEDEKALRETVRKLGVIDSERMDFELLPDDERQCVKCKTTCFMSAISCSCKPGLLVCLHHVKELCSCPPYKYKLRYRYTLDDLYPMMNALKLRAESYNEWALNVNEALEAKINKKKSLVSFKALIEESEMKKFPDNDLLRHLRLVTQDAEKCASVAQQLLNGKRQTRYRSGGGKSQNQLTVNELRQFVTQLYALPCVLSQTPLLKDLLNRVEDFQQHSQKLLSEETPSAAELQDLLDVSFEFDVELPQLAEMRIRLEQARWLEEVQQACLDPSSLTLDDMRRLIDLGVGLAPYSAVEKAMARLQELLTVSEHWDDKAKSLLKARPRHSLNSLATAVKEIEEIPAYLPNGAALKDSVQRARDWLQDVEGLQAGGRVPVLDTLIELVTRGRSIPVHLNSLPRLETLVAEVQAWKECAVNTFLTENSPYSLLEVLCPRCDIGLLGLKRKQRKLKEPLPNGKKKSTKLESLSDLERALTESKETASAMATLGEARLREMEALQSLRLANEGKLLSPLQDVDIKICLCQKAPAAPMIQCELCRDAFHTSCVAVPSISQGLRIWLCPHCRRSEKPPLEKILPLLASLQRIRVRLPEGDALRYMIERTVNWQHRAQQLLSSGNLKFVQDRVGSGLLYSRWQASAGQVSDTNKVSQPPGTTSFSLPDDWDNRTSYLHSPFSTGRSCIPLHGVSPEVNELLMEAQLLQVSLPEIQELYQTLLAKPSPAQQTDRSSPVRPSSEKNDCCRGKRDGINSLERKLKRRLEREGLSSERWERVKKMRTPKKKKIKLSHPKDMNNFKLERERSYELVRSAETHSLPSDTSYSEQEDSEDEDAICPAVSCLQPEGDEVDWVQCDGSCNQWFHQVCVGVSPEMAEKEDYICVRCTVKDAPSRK
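KDM5BΔAP (200 nM final) in 50 mM HEPES pH 7.5, 0.01% Tween-20 was preincubated 10 min at RT with compound over a concentration range. Substrate mix (H3K4me3 12.5 µM, α-KG 25 µM, Fe²⁺, ascorbate, NAD⁺, FDH) was added, and NADH fluorescence change over 30 min gave dose-response curves.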
Active calls of the source: *; i = inactive. The sample as a whole holds a higher share of hits than the screen did. Potency is read from the fitted curve at half-maximal effect.

SMILES	KDM5B inh
CC(c1ccc(F)c(F)c1)N(C)C(=O)c1cc2ccccc2[nH]1 (centres undefined)	i
CN(C)C(CNC(=O)c1cn(C2CCC(N)CC2)nn1)c1ccccn1 (centres undefined)	i
COc1ccccc1CNC(=O)CSc1nnc(-c2ccco2)n1C	i
c1ccc(CCN2CCNc3cc(Nc4ccc(N5CCOCC5)cc4)ncc3C2)cc1	i
CCC(O)C(=O)N1CCc2onc(-c3ccc(-c4ccccc4)cc3)c2C1 (centres undefined)	i
COc1ccc(C(=O)N2Cc3[nH]cnc3C[C@H]2c2nc(-c3ccc(OC(F)(F)F)cc3)no2)cc1	i
COc1ccccc1-c1cnc(Nc2ccc3c(c2)OCCO3)c2c1CCO2	35.5µM*
COc1ccc(C2C(C(C)=O)=C(C)Oc3ncn4nc(-c5cccnc5)nc4c32)cc1 (centres undefined)	i
Cc1ccc(CNC(=O)c2ccc(-c3ccc(N4CCSCC4)nc3)cc2)o1	i
CC1CCCN(C(=O)COc2ccccc2-c2noc(-c3ccc(Cl)cc3)n2)C1 (centres undefined)	i
CCOC(=O)c1cc(-c2ccc(S(=O)(=O)N3CCN(c4cc(C)ccc4C)CC3)s2)on1	i
COc1ccc(OC)c(CNC(=O)c2ccc(N3CC4CC(C3)[C@H]3CCCC(=O)N3C4)nc2)c1 (some centres undefined)	i
CC(NC(=O)C1CCCO1)C(=O)N1CCN(c2ccccn2)CC1 (centres undefined)	25.1µM*
COc1ccc2[nH]c3c(c2c1)CCNC31CCN(C(=O)c2cnccn2)CC1	i
O=[S+]([O-])(c1ccncc1)c1nnn2c1nc(N1CCCCC1)c1ccccc12	i
Cc1ccc2[nH]cc(C(C(=O)O)N3CCN(Cc4cccc5ccccc45)CC3)c2c1 (centres undefined)	i
COc1ccccc1-c1nc(C(=O)N(C)C)n2ccccc12	112µM*
O=C1c2cc(N3CCOCC3)nc(-c3ccc(F)cc3)c2CN1CC1CC1	39.8µM*
O=C(Nc1cccnc1)c1cc(=O)c2ccccc2o1	i
Cc1ccc(-c2nn(CC(O)COCc3ccccc3)c(=O)c3ccccc23)cc1 (centres undefined)	i
CN(C)C[C@@H]1CN(c2ncccn2)C[C@H]1N	i
O=C(NCCCc1ccccc1)c1ccc(N2CC3CC(C2)[C@H]2CCCC(=O)N2C3)nc1 (some centres undefined)	i
COCCCNC(=O)N[C@@H]1CN(c2ncccn2)C[C@H]1CN(C)C	31.6µM*
Clc1ccccc1C1Cn2cnc(-c3nc(-c4ccccn4)no3)c2CO1 (centres undefined)	i
CC(=O)Nc1cccc(NC(=O)C2CCN(c3nc4ccccc4o3)CC2)c1	i
SMILES	KDM5B inh
CNC(=O)c1cc(-c2ccc([S+](C)(=O)[O-])cc2)cc2c1OCCN2Cc1cccnc1	35.5µM*
O=C(Cc1c[nH]c2ncc(-c3cccnc3)cc12)Nc1ccc(C(F)(F)F)cc1	i
c1ccc(Nc2ccc(-c3ccc(Nc4ccccc4)cc3)cc2)cc1	i
O=C(c1ccco1)N1CCN(C2CCC3(CCNCC3)CC2)CC1	i
COc1ccc2[nH]c(C)c(C(=O)CN3CCC(Cc4ccccc4)CC3)c2c1	i
Cc1ccc(-c2cnc(CCC(=O)NCc3ccco3)o2)cc1C	i
Cc1sc(NC(=O)C2CC2)c(C#N)c1C	i
CCC(C)[C@H](NC(=O)OC(C)(C)C)c1nnc(SC)o1 (some centres undefined)	i
C#CCNC(=O)c1nc(-c2cccnc2)c2ccccn12	i
COc1ccccc1NC(=O)C(C)OC(=O)c1cc(C)nc2ccccc12 (centres undefined)	i
COCCN1C(=O)c2ccccc2C(C(=O)NCCc2ccccc2)C12CCCCC2 (centres undefined)	i
COCc1ccc2c(c1)c(OC(C)(C)C(=O)Nc1ccccn1)nn2CCC(C)C	i
COc1ccc(CNC(=O)COc2ccc3c(=O)c(Oc4ccc(F)cc4)coc3c2)cc1	i
O=C(c1cccs1)N1CCC(N2CC(OCC3CC3)C23CCOCC3)CC1 (centres undefined)	i
CO[C@H]1C(=O)N(C2CCN(C(=O)c3n[nH]c4ccccc34)CC2)[C@H]1c1ccncc1	i
COc1cc(C2C(C(N)=O)=C(C)Nc3nc(SCc4ccccc4F)nn32)cc(OC)c1OC (centres undefined)	i
CCN(CC1CCN(CCc2ccccc2C)CC1)C(=O)C1C=CCN1 (centres undefined)	i
CC(C)NC(=O)c1nc(-c2ccc(Cl)cc2)c2ccccn12	89.1µM*
O=C1NC(=NC2CCCC2)C2(CCCN(Cc3ccc(F)cc3)C2)N1c1cccnc1 (centres undefined)	i
O=C(NC1CCC1)c1ccc2c(c1)C1(CCN(CC3CC3)C1)CN2Cc1ccccc1 (centres undefined)	39.8µM*
O=C(c1cc2cc(Br)ccc2o1)c1ccccc1F	i
Cc1ccc(-c2ccc3nnc(C)n3n2)cc1S(=O)(=O)Nc1cccc(Cl)c1	i
OCC1CN(c2ncccn2)CC12CCN(C1CCSCC1)CC2 (centres undefined)	31.6µM*
Cc1cccc(C)c1NC(=O)Cn1cnc2c1c(=O)n(C)c(=O)n2C	i
Cc1cccc(CNC(=O)c2c(C)noc2-c2ccccc2Cl)c1	i
SMILES	KDM5B inh
O=C1Cc2c(-c3ccc4c(c3)OCO4)n[nH]c2CN1CC1CCOCC1	i
Cc1cccc(Nc2ncncc2-c2nc(-c3ccccc3)no2)c1C	28.2µM*
O=C(CSc1nnc(-c2ccc(Cl)cc2)n1Cc1ccco1)N1CCCC1	i
Cc1ccc(Cl)c(OCc2nnc(SCC(=O)NC3CC3)n2C)c1	i
COc1ccc(-c2ccnc3nc(C4CCC4)nn23)cc1	i
COc1ccc(CCC(C)NC(=O)C2(C#N)CCCC2)cc1 (centres undefined)	i
Cc1ccc(-n2nnnc2SCC(=O)Nc2ccc(N3CCOCC3)cc2)cc1C	i
Cc1ccc(-c2[nH]c(-c3ccccc3)nc2SCC(=O)Nc2nccs2)cc1	i
CC(C)N1CCN(Cc2nnc3cc(-c4nc(-c5ccccc5)no4)ccn23)CC1	i
CNC(=O)c1cc[nH]c1C1CCCN(C(=O)Cc2cccnc2)C1 (centres undefined)	i
CCOCC(=O)Nc1nn(-c2ccc(F)cc2)c2cccc(N3CCOC3=O)c12	25.1µM*
CCn1nccc1C(=O)N1CCC2(CC1)NCCc1c2[nH]c2ccc(OC)cc12	i
CCN1CCN(C(=O)c2ccc(-n3nc(C)c(-c4ccc(C)cc4)c3NC(C)=O)cc2)CC1	i
CC1(c2noc(C3CC3)n2)CCN(C(=O)CCC(=O)N2CC(=O)Nc3ccccc32)CC1	i
COc1ccc(-c2n[nH]c3c2CC(=O)N(CC2CCOCC2)C3)cc1F	i
CC(=O)N1CCCC(C(=O)NCCc2csc(-c3ccncc3)n2)C1 (centres undefined)	22.4µM*
NC1CCCCN(Cc2cc3ccccc3o2)C1 (centres undefined)	i
O=C(NCCc1csc(-c2cccnc2)n1)C1NCCc2[nH]cnc21 (centres undefined)	12.6µM*
CCOC(=O)c1ccc(N2C(=O)Cc3cc(OC)c(OC)cc3C2c2ccc(OCC)cc2)cc1 (centres undefined)	i
Cc1cccc(-c2nocc2CCC(=O)NC2CCN(Cc3ccccc3)CC2)c1	i
CCCNC(=O)C(C)(C)Oc1nn(Cc2ccccc2)c2ccc(COC)cc12	31.6µM*
COCc1ncc(C)n1CCNC(=O)c1cc(-c2cc(C)ccc2C)n[nH]1	i
Cc1ccccc1Cc1sc(N)nc1C	i
Cn1c(CN2CCCCC2)nnc1C1CCCN(C(=O)c2cocn2)C1 (centres undefined)	i
Cc1ccc(C(=O)NCc2nnc3cc(-c4nc(C(C)C)no4)ccn23)cc1	10µM*
O=C(NC1CC1)C(NCc1ccc(C(F)(F)F)cc1)c1ccccc1 (centres undefined)	i
O=C1Nc2ccccc2CC12CCN([S+](=O)([O-])c1cccs1)C2 (centres undefined)	i
O=C(NCCc1ccncc1)c1ccc(-c2nnc3ccc(NC(=O)C4CCC4)cn23)cc1	28.2µM*
CCn1ccc(C(=O)N2C[C@@H](COC)[C@H](c3nc(C)no3)C2)n1	i
